Assay results: the supplement of paper PMC9446081
± gives the standard deviation of the averaged measurements.

Tests used:
Experiment in all cases: relative enzymatic activity vs untreated control (fraction); higher = less inhibition
Conditions in all cases: 100 µM; incubation time: 2 h at 37 C
DNA gyrase = system: DNA gyrase
Procedure: (§1)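 In vitro enzymatic inhibition assays (ProFoldin kits) for 12 purified essential E. coli enzymes or complexes, each treated with 218 active antibacterial compounds at 100 µM for 2 h at 37°C. Read-outs were fluorescence or absorbance (phosphate detection, dye binding), converted to activity via standard curves and expressed relative to untreated DMSO controls.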

DNA helicase = DNA helicase (UniProt P0ACB1)
Procedure: as §1

DNA ligase = DNA ligase (UniProt B1XA82)
Procedure: as §1

DNA polymerase = DNA polymerase (UniProt P10443)
Procedure: as §1

DNA primase = DNA primase (UniProt P0ABS7)
Procedure: as §1

GlmU = GlmU (UniProt A7ZTU1)
Procedure: as §1

Guanlyate kinase = Guanlyate kinase (UniProt Q0TBG1)
Procedure: as §1

MurA = MurA (UniProt Q3YX52)
Procedure: as §1

MurD = biological target: T1, MurD (UniProt P14900)
T1 sequence (whole entry): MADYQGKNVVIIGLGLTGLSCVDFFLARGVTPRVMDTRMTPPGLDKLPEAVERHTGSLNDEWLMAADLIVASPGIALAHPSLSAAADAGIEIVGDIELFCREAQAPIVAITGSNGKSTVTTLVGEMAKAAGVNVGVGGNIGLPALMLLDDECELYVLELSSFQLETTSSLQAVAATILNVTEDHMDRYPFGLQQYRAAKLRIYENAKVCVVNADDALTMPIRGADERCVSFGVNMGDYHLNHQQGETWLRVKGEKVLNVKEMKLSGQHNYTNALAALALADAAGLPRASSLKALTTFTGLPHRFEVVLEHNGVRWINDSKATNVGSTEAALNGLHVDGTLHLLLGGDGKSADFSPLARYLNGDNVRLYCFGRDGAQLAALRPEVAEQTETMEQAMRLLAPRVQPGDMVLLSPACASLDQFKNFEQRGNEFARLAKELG
Procedure: as §1

MurF = biological target: T2, MurF (UniProt P11880)
T2 sequence (whole entry): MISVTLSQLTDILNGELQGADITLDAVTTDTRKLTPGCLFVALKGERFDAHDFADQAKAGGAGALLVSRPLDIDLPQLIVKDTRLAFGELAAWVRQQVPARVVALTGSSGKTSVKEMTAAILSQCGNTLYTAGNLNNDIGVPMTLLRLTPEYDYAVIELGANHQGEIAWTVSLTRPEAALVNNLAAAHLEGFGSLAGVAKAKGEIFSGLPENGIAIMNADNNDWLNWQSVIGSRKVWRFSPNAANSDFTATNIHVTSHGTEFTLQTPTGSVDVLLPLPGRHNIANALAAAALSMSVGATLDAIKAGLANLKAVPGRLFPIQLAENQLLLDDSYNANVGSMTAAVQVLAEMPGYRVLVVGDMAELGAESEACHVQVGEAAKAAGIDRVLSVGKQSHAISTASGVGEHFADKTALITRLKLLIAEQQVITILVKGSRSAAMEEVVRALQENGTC
Procedure: as §1

RNA polymerase = system: RNA polymerase
Procedure: as §1

Sequence of Guanlyate kinase (Q0TBG1 whole entry): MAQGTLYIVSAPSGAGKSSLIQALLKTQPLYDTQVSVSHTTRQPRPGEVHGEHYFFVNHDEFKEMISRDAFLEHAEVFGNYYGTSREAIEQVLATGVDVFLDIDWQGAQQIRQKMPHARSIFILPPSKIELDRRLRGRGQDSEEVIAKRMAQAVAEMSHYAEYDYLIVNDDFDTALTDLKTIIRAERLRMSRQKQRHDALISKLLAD
Sequence of MurA (Q3YX52 whole entry): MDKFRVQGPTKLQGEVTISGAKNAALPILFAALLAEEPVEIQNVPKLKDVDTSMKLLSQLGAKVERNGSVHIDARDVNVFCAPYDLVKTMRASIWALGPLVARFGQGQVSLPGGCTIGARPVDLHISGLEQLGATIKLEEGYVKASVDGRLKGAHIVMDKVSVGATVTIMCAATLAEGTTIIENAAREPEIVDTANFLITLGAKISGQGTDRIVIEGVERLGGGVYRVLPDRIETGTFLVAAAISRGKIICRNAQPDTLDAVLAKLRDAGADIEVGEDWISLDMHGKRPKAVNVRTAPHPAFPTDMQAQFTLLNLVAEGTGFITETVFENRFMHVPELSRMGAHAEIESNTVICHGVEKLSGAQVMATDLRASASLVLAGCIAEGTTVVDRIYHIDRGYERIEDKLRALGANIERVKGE
Sequence of DNA polymerase (P10443 whole entry): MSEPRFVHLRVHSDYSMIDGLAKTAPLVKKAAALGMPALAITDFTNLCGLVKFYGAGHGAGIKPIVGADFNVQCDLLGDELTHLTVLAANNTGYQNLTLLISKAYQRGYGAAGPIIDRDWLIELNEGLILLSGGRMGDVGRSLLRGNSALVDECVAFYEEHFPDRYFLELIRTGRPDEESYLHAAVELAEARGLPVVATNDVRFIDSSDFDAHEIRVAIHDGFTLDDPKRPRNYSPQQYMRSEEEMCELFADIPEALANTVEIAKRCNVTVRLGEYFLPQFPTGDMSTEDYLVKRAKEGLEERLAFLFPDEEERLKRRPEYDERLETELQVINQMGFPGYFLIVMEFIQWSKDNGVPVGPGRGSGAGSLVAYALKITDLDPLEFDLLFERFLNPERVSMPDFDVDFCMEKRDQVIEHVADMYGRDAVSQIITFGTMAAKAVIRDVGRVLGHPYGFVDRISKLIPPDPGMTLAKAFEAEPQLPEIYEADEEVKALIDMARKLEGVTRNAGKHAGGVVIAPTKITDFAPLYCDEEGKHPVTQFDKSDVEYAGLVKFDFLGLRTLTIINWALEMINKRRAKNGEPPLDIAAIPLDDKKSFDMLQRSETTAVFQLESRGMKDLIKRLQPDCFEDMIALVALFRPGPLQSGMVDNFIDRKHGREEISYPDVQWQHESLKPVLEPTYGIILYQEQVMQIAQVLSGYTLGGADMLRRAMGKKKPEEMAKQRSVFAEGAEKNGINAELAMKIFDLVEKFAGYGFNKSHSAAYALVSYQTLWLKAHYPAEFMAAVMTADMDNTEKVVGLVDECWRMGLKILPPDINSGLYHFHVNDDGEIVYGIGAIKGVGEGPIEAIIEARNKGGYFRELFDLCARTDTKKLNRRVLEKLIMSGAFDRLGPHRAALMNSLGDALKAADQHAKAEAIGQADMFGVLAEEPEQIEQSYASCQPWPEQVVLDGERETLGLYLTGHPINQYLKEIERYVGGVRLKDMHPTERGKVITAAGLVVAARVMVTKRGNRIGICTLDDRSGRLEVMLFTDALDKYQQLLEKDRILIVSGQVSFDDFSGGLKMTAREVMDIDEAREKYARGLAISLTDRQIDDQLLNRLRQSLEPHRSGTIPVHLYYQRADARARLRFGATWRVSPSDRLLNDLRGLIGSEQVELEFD
Sequence of DNA primase (P0ABS7 whole entry): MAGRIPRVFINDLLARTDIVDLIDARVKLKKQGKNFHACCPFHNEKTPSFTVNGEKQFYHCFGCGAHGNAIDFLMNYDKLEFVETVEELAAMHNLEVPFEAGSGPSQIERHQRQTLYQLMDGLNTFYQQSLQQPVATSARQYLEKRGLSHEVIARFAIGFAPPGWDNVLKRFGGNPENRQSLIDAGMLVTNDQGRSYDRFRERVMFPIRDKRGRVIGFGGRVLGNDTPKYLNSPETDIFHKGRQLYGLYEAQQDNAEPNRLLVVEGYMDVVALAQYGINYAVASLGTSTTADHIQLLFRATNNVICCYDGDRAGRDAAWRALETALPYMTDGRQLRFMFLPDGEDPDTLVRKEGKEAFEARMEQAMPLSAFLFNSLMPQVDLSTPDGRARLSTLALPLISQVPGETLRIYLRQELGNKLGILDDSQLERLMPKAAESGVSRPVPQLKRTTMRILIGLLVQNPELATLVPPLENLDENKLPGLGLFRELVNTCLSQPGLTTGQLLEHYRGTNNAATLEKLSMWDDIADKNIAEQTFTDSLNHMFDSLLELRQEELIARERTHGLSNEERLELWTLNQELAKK
Sequence of GlmU (A7ZTU1 whole entry, looked up): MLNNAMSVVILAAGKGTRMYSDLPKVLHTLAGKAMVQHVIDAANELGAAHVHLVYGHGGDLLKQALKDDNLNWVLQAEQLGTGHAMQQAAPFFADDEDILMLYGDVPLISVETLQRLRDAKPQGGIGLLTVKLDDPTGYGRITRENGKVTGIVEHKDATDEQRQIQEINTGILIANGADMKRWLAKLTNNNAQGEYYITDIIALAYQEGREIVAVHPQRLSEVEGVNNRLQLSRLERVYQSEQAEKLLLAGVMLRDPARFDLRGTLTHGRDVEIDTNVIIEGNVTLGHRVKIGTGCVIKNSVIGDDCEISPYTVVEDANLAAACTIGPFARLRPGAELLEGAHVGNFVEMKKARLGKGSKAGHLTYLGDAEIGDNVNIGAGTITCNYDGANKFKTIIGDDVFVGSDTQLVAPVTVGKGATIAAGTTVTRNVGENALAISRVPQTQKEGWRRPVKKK
Sequence of DNA ligase (B1XA82 whole entry): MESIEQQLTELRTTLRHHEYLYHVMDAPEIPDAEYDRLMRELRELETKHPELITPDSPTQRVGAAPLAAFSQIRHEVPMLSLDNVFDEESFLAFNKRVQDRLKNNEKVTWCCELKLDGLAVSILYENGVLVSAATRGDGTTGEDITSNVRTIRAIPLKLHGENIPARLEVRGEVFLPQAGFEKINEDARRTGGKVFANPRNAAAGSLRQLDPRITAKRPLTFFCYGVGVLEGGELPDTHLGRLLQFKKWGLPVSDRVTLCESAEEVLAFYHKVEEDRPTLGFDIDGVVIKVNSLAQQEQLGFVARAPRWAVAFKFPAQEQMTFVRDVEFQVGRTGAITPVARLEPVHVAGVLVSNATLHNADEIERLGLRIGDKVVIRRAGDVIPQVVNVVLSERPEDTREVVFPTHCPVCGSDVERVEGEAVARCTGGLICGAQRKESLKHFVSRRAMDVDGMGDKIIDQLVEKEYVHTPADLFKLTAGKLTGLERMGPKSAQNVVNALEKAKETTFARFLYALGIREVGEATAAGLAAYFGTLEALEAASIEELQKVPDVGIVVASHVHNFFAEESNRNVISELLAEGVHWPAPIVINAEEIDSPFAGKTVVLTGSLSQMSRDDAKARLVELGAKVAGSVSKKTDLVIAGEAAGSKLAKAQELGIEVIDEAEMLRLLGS
Sequence of DNA helicase (P0ACB1 whole entry): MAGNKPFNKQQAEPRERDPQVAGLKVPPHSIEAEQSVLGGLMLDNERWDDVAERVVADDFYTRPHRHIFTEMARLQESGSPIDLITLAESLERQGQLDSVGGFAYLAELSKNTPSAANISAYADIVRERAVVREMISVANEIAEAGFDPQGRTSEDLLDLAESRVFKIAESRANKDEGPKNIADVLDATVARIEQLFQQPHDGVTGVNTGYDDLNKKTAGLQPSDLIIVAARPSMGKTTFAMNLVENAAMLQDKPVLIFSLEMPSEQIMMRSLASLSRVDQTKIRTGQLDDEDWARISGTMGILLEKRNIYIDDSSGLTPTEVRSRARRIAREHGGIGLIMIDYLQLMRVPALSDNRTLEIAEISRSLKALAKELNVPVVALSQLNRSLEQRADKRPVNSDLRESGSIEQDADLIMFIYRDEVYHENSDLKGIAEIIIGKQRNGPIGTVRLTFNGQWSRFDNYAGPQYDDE

| Structure (SMILES) | relative enzymatic activity (DNA gyrase) | relative enzymatic activity (DNA helicase) | relative enzymatic activity (DNA ligase) | relative enzymatic activity (DNA polymerase) | relative enzymatic activity (DNA primase) | relative enzymatic activity (GlmU) | relative enzymatic activity (Guanlyate kinase) | relative enzymatic activity (MurA) | relative enzymatic activity (MurD) | relative enzymatic activity (MurF) | relative enzymatic activity (RNA polymerase) |
| --- | --- | --- | --- | --- | --- | --- | --- | --- | --- | --- | --- |
| CN1CCN(c2c(F)cc3c(=O)c(C(=O)O)cn(CCF)c3c2F)CC1 | 0.024 ± 0.034 | 0.746 ± 0.23 | 1.37 ± 0.041 | 1.28 ± 0.3 | 0.722 ± 0.21 | 1.16 ± 0.2 | 0.94 ± 0.085 | 0.748 ± 0.029 | 0.591 ± 0.39 | 0.984 ± 0.22 | 1.05 ± 0.31 |
| CC1CN(c2c(F)c(F)c3c(=O)c(C(=O)O)cn(C4CC4)c3c2F)CC(C)N1 (stereo not drawn) | 0.063 ± 0.089 | 0.599 ± 0.21 | 1.09 ± 0.085 | 0.509 ± 0.72 | 0.8561 ± 0.0075 | 0.97 ± 0.066 | 0.949 ± 0.073 | 0.676 ± 0.015 | 0.597 ± 0.41 | 1.09 ± 0.014 | 0.847 ± 0.13 |
| Nc1nc(C(=CCC(=O)O)C(=O)NC2C(=O)N3C(C(=O)O)=CCSC23)cs1 (stereo not drawn) | 0.16 ± 0.14 | 0.257 ± 0.0059 | 1.1 ± 0.24 | 0.742 ± 0.27 | 0.682 ± 0.082 | 0.934 ± 0.01 | 0.901 ± 0.03 | 0.0583 ± 0.02 | 0.575 ± 0.39 | 0.958 ± 0.24 | 0.292 ± 0.037 |
| COC1=C(OC)C(=O)C(CCCCCCCCCC[P+](c2ccccc2)(c2ccccc2)c2ccccc2)=C(C)C1=O | ≤ 0 | 0.0205 ± 0.0027 | 0.705 ± 0.021 | 0.0027 ± 0.0017 | ≤ 0 | 0.155 ± 0.019 | ≤ 0 | 0.021 ± 0.0015 | 0.162 ± 0.074 | 0.211 ± 0.023 | 0.0008799 ± 4.6e-06 |
| NCCCC[C@H](NC(=O)[C@@H](NC(=O)[C@H](Cc1c[nH]c2ccccc12)NC(=O)[C@H](CCCCN)NC(=O)[C@H](CCCCN)NC(=O)[C@H](Cc1c[nH]c2ccccc12)NC(=O)[C@H](Cc1c[nH]c2ccccc12)NC(=O)[C@H](CCCCN)NC(=O)[C@@H](N)CCCCN)C(c1ccccc1)c1ccccc1)C(N)=O | 0.0308 ± 0.044 | 0.0869 ± 0.0012 | 1.12 ± 0.43 | 0.0842 ± 0.0071 | 0.299 ± 0.053 | 0.879 ± 0.061 | 0.355 ± 0.02 | 0.477 ± 0.43 | 0.568 ± 0.41 | 0.833 ± 0.18 | 0.0964 ± 0.032 |
| COC1(NC(=O)C(C(=O)[O-])c2ccc(O)cc2)C(=O)N2C(C(=O)[O-])=C(CSc3nnnn3C)COC21.[Na+].[Na+] (stereo not drawn) | 1.04 ± 0.15 | 0.607 ± 0.17 | 1.25 ± 0.16 | 1.27 ± 0.34 | 0.693 ± 0.17 | 0.998 ± 0.085 | 1.02 ± 0.11 | 0.069 ± 0.017 | 0.584 ± 0.39 | 0.913 ± 0.23 | 0.848 ± 0.071 |
| C=CC1=C(C(=O)O)N2C(=O)[C@@H](NC(=O)/C(=N\O)c3csc(N)n3)[C@H]2SC1 | 0.489 ± 0.086 | 0.523 ± 0.095 | 0.92 ± 0.15 | 1.13 ± 0.24 | 0.774 ± 0.038 | 0.988 ± 0.07 | 0.885 ± 0.068 | 0.212 ± 0.095 | 0.619 ± 0.42 | 0.981 ± 0.22 | 0.894 ± 0.077 |
| NC(=O)N/N=C/c1ccc([N+](=O)[O-])o1 | 0.691 ± 0.48 | 0.657 ± 0.29 | 0.974 ± 0.26 | 1.04 ± 0.16 | 0.761 ± 0.072 | 1.006 ± 0.004 | 0.751 ± 0.048 | 0.504 ± 0.021 | 0.507 ± 0.66 | 0.962 ± 0.21 | 0.734 ± 0.088 |
| COc1c(N2CC3CCCNC3C2)c(F)cc2c(=O)c(C(=O)O)cn(C3CC3)c12.Cl (stereo not drawn) | 0.0344 ± 0.049 | 0.559 ± 0.16 | 1.22 ± 0.1 | 1.13 ± 0.18 | 0.682 ± 0.17 | 0.986 ± 0.039 | 0.825 ± 0.096 | 0.795 ± 0.041 | 0.597 ± 0.41 | 0.94 ± 0.19 | 0.868 ± 0.083 |
| COC1(NC(=O)CSCC#N)C(=O)N2C(C(=O)[O-])=C(CSc3nnnn3C)CSC21.[Na+] (stereo not drawn) | 0.762 ± 0.27 | 0.259 ± 0.32 | 1.42 ± 0.28 | 1.16 ± 0.3 | 0.669 ± 0.18 | 1.12 ± 0.035 | 0.746 ± 0.076 | 0.167 ± 0.022 | 0.706 ± 0.47 | 1.01 ± 0.2 | 0.839 ± 0.031 |
| Nc1nc(/C(=N/O)C(=O)N[C@@H]2C(=O)N3C(C(=O)O)=C(/C=C4\CCN([C@@H]5CCNC5)C4=O)CS[C@H]23)ns1 | 0.279 ± 0.18 | 0.389 ± 0.35 | 0.901 ± 0.11 | 1.08 ± 0.3 | 0.816 ± 0.035 | 0.83 ± 0.021 | 0.881 ± 0.12 | 0.0852 ± 0.03 | 0.57 ± 0.38 | 1.1 ± 0.069 | 0.561 ± 0.045 |
| Oc1c(Cl)cc(Cl)c(Cl)c1Cc1c(O)c(Cl)cc(Cl)c1Cl | 0.191 ± 0.12 | 0.06883 ± 0.00038 | 0.514 ± 0.1 | 0.222 ± 0.019 | 0.436 ± 0.0013 | 1.07 ± 0.11 | 0.162 ± 0.0089 | 0.899 ± 0.6 | 1.25 ± 0.89 | 0.446 ± 0.1 | 0.293 ± 0.0084 |
| Cc1cc(C2CCCCC2)n(O)c(=O)c1.NCCO | 1.114 ± 0.0086 | 0.546 ± 0.12 | 1.28 ± 0.12 | 1.29 ± 0.34 | 0.751 ± 0.22 | 1.12 ± 0.0031 | 1.05 ± 0.04 | 0.975 ± 0.045 | 0.678 ± 0.45 | 1.02 ± 0.2 | 0.8877 ± 0.0077 |
| O=c1[nH]c(=O)n(C2CC(O)C(CO)O2)cc1F (stereo not drawn) | 0.98 ± 0.053 | 0.557 ± 0.14 | 1.15 ± 0.19 | 1.2 ± 0.26 | 0.657 ± 0.14 | 1.09 ± 0.097 | 1.03 ± 0.036 | 0.856 ± 0.064 | 0.597 ± 0.4 | 0.931 ± 0.18 | 0.84 ± 0.0053 |
| NC(=O)[C@@H]1CC[C@@H]2CN1C(=O)N2OS(=O)(=O)O | 0.771 ± 0.26 | 0.552 ± 0.18 | 0.834 ± 0.21 | 0.501 ± 0.71 | 0.803 ± 0.037 | 0.998 ± 0.01 | 0.947 ± 0.072 | 0.699 ± 0.17 | 0.604 ± 0.42 | 0.976 ± 0.22 | 0.809 ± 0.13 |
| CC1(C)S[C@@H]2[C@H](NC(=O)[C@H](N)c3ccccc3)C(=O)N2[C@H]1C(=O)OCOC(=O)[C@@H]1N2C(=O)C[C@H]2S(=O)(=O)C1(C)C | 0.828 ± 0.25 | 0.472 ± 0.23 | 0.742 ± 0.024 | 0.512 ± 0.72 | 0.809 ± 0.025 | 0.994 ± 0.012 | 0.946 ± 0.046 | 0.6 ± 0.24 | 0.58 ± 0.38 | 1.11 ± 0.15 | 0.868 ± 0.042 |
| CN[C@@H]1[C@H](O[C@H]2[C@H](O[C@@H]3[C@@H](O)[C@H](O)[C@@H](NC(=N)N)[C@H](O)[C@H]3NC(=N)N)O[C@@H](C)[C@]2(O)CO)O[C@@H](CO)[C@H](O)[C@H]1O.CN[C@@H]1[C@H](O[C@H]2[C@H](O[C@@H]3[C@@H](O)[C@H](O)[C@@H](NC(=N)N)[C@H](O)[C@H]3NC(=N)N)O[C@@H](C)[C@]2(O)CO)O[C@@H](CO)[C@H](O)[C@H]1O | 0.527 ± 0.36 | 0.498 ± 0.089 | 1.09 ± 0.32 | 1.08 ± 0.055 | 0.853 ± 0.0042 | 1.001 ± 0.0056 | 0.983 ± 0.047 | 0.803 ± 0.02 | 0.922 ± 0.86 | 0.524 ± 0.73 | 0.481 ± 0.52 |
| CC(O)C1C(=O)N2C(C(=O)O)=C(SC3CNC(C(=O)N(C)C)C3)C(C)C12 (stereo not drawn) | 0.734 ± 0.42 | 0.994 ± 0.1 | 1.45 ± 0.021 | 1.26 ± 0.3 | 0.719 ± 0.22 | 1.04 ± 0.19 | 0.973 ± 0.11 | 0.501 ± 0.29 | 0.487 ± 0.33 | 0.584 ± 0.82 | 1.09 ± 0.28 |
